The record followed here is PubChem BioAssay (EPA / NIEHS).

The structures appear in SMILES notation. Inconclusive results are not listed. The source made the active and inactive calls. The calls were made as follows, unless noted: active = hit-call score of the fitted dose curve at least 0.9, where 1 is the maximum; inactive = score below 0.9.

Test [1] in a line: ACEA_ER_80hr: ACEA Biosciences xCELLigence Real-Time Cell Analysis on Estrogen Receptor Agonism for Proliferation (AID 2282667; active = hit-call score of the fitted dose curve at least 0.9, where 1 is the maximum). As to conditions: T47D proliferation, impedance (xCELLigence), 80 h. In a few lines: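 T47D human breast cells were seeded on electrode plates, monitored overnight, then exposed continuously to compounds in eight-point 1:4 dilutions from 100 uM (max 0.5% DMSO). Impedance-based growth was read at 80 h, fitted upward relative to DMSO.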

A short description of test [2]: ATG_CRE_CIS: Attagene CIS-FACTORIAL HepG2 Assay for human cAMP Responsive Element (CRE) binding protein 3 (AID 2282926). The conditions noted are these: HepG2 CRE cis-reporter, Attagene multiplexed mRNA; actives raise or lower the signal. In a few lines: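 Capillary electrophoresis of 6-FAM-labelled, HpaI-digested PCR products quantified reporter transcripts. These came from HepG2 transiently transfected with cis-element reporters and exposed to test chemicals for 24 hours, with DMSO defining baseline activity.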

Test [3] deals with CCAAT/enhancer-binding protein beta (Homo sapiens) (UniProt P17676). In words: ATG_C_EBP_CIS: Attagene CIS-FACTORIAL HepG2 Assay for human CCAAT/Enhancer Binding Protein (C/EBP) beta (AID 2282927). The conditions noted are these: HepG2 Attagene cis-factorial transcription factor reporter; actives raise or lower the signal. The essentials:
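HepG2 transiently transfected with multiplexed reporter units under cis-regulatory promoters reporting endogenous C/EBPb activity. After 24 h exposure, reporter mRNA assayed by RT-PCR, fluorescent labelling, HpaI digestion and capillary electrophoresis; bidirectional fitting versus DMSO.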

A short description of test [4]: ATG_CMV_CIS: Attagene CIS-FACTORIAL HepG2 Assay for human CMV (Internal Marker) (AID 2282928).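 Also: endpoint acts as a background internal control marker rather than a target.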 As to conditions: HepG2 CMV promoter reporter, transcription factor profiling; actives raise or lower the signal. The essentials:
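Reporter transcripts from transfected HepG2 cells are isolated after 24 h of chemical dosing, reverse-transcribed and amplified. Fragments labeled with 6-FAM are cut with HpaI and quantified by capillary electrophoresis; DMSO defines baseline.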

The nature of test [5]: ATG_DR4_LXR_CIS: Attagene CIS-FACTORIAL HepG2 Assay for human Liver X Receptor (LXR), DR4 submotif (AID 2282929). As to conditions: HepG2 Attagene DR4 cis-reporter, mRNA transcription; actives raise or lower the signal. In a few lines: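 HepG2 cells were transiently transfected with multiple cis-regulated reporter units and dosed for 24 hours. The DR4 reporter mRNA was quantified by RT-PCR, 6-FAM labelling and capillary electrophoresis. Bidirectional fits used DMSO as baseline.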

Test [6] concerns the target Aryl hydrocarbon receptor (Homo sapiens) (UniProt P35869). The test is described as follows: ATG_Ahr_CIS: Attagene CIS-FACTORIAL HepG2 Assay for human Aryl Hydrocarbon Receptor (Ahr) (AID 2282930). As to conditions: HepG2 AhR cis-factorial reporter transcription; actives raise or lower the signal. The essentials: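 HepG2 cells transiently transfected with cis-element-driven multiplexed reporter units; endogenous AhR activity read as reporter mRNA 24 h after dosing, via RT-PCR, 6-FAM labelling, HpaI digestion and capillary electrophoresis. Bidirectional fit relative to DMSO.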

Test [7] can be described thus: ATG_AP_1_CIS: Attagene CIS-FACTORIAL HepG2 Assay for human Activator Protein 1 (AP-1) (AID 2282931). As to conditions: HepG2 Attagene cis-factorial AP-1 reporter mRNA; actives raise or lower the signal. The essentials:
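HepG2 cells transiently transfected with cis-element-driven reporter transcription units, dosed for 24 hours. Reporter mRNA measured by RT-PCR, 6-FAM labelling, HpaI digestion and capillary electrophoresis. Bidirectional fitting against DMSO baseline.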

Test [8] in a line: ATG_AP_2_CIS: Attagene CIS-FACTORIAL HepG2 Assay for human Activator Protein 2 (AP-2) (AID 2282932). As to conditions: HepG2 AP-2 cis-reporter, Attagene transcription factor profiling; actives raise or lower the signal. In a few lines: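 Read-out: fluorescent reporter mRNA via RT-PCR and capillary electrophoresis, 24 h post-dose in transiently transfected HepG2. Endogenous factors drive cis-promoter reporters; gain or loss of signal fitted bidirectionally against DMSO.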

The nature of test [9]: ATG_BRE_CIS: Attagene CIS-FACTORIAL HepG2 Assay for human Bone Morphogenetic Protein (BMP) Response Element (BRE) (AID 2282933). The conditions noted are these: HepG2 BMP response element reporter, Attagene transcription factor profiling; actives raise or lower the signal. In a few lines: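 Multiplexed cis-reporter assay, HepG2, 24 h exposure. mRNA from reporter units quantified via RT-PCR/CE; DMSO baseline; bidirectional curve fit.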

Test [10] has as its target Retinoic acid receptor alpha (Homo sapiens) (UniProt P10276). In words: ATG_DR5_RAR_CIS: Attagene CIS-FACTORIAL HepG2 Assay for human Retinoic Acid Receptor Alpha (RARE), DR5 submotif (AID 2282934). As to conditions: HepG2 Attagene cis-factorial RARE DR5 reporter, mRNA; actives raise or lower the signal. In a few lines:
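HepG2 cells transiently transfected with multiplexed reporter units; DR5 cis-element drives reporter through endogenous transcription factors. After 24 h dosing, reporter mRNA quantified by RT-PCR, fluorescent labeling, HpaI digestion and capillary electrophoresis; bidirectional fitting versus DMSO.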

For test [11], the target named is Transcription factor E2F1 (Homo sapiens) (UniProt Q01094). The test is described as follows: ATG_E2F_CIS: Attagene CIS-FACTORIAL HepG2 Assay for human E2F Transcription Factor 1 (AID 2282935). The conditions noted are these: HepG2 Attagene cis-reporter, E2F reporter RNA transcripts; actives raise or lower the signal. In a few lines:
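Transient MRTU transfection of HepG2; 24 h compound exposure; RNA → oligo(dT) RT → PCR → FAM label → HpaI cut → CE fluorescence. Gain/loss of signal fit against DMSO.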

Test [12] in a line: ATG_E_Box_CIS: Attagene CIS-FACTORIAL HepG2 Assay for human Enhancer Box (E-box) (AID 2282936). As to conditions: HepG2 E-box cis-reporter transcription, actives raise or lower the signal. In a few lines: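 Transiently transfected HepG2, endogenous TF-driven reporters, 24 h dosing. Readout: RT-PCR plus capillary electrophoresis of fluorescent reporter fragments. Gain or loss of signal fitted bidirectionally against DMSO baseline.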

Test [13] in a line: ATG_EGR_CIS: Attagene CIS-FACTORIAL HepG2 Assay for human Early Growth Response 1 (EGR1) (AID 2282938). The conditions noted are these: HepG2 Attagene CIS-FACTORIAL EGR reporter mRNA; actives raise or lower the signal. The essentials:
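HepG2 cells transiently transfected with cis-element-driven multiplexed reporter units, dosed for 24 h. EGR1-element reporter mRNA quantified by RT-PCR, 6-FAM labelling, HpaI digestion and capillary electrophoresis; bidirectional fit versus DMSO.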

Test [14] in a line: ATG_ERE_CIS: Attagene CIS-FACTORIAL HepG2 Assay for Estrogen Response Element (ERE) (AID 2282940). The conditions noted are these: HepG2 ERE cis-reporter, Attagene RNA transcript; actives raise or lower the signal. In a few lines: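 Fluorescence of capillary-separated, FAM-labelled reporter cDNA fragments indicates reporter mRNA levels in HepG2 cells exposed to chemicals for 24 h. Transient transfection with cis-regulated units; data fitted in both directions against DMSO.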

The target in test [15] is Hepatocyte nuclear factor 3-beta (Homo sapiens) (UniProt Q9Y261). In words: ATG_FoxA2_CIS: Attagene CIS-FACTORIAL HepG2 Assay for human Forkhead box A2 (FOXA2) (AID 2282942). The conditions noted are these: HepG2 cis-reporter transcription factor activity, 24 h; actives raise or lower the signal. The essentials: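 HepG2 transiently transfected with a multiplexed cis-promoter reporter library read endogenous FOXA2 activity. After 24 h compound exposure, reporter mRNA was quantified by RT-PCR, HpaI digestion and capillary electrophoresis. Bidirectional fit against DMSO.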

Test [16] can be described thus: ATG_FoxO_CIS: Attagene CIS-FACTORIAL HepG2 Assay for human Forkhead box O (FoxO) (AID 2282943). As to conditions: HepG2 Attagene cis-reporter, FoxO element, mRNA; actives raise or lower the signal. The essentials:
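HepG2 cells transiently transfected with cis-element-driven reporter units report endogenous FoxO activity. After 24 h chemical exposure, reporter mRNA quantified by RT-PCR, fluorescent labeling, HpaI digestion and capillary electrophoresis; bidirectional fit versus DMSO.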

Test [17] can be described thus: ATG_GATA_CIS: Attagene CIS-FACTORIAL HepG2 Assay for human GATA Binding Protein (AID 2282944). The conditions noted are these: HepG2 GATA cis-element reporter, Attagene multiplex mRNA; actives raise or lower the signal. In a few lines: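 After transfecting HepG2 cells with multiple cis-regulated reporter units, chemicals are dosed for 24 h; isolated RNA undergoes RT-PCR and fluorescent labeling before capillary electrophoresis, with activity expressed against DMSO.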

A short description of test [18]: ATG_M_19_CIS: Attagene CIS-FACTORIAL HepG2 Assay for M19 Transcription Factor (Internal Marker) (AID 2282939). The conditions noted are these: HepG2 Attagene CIS-FACTORIAL M19 internal marker reporter; actives raise or lower the signal. In a few lines:
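Signals come from fluorescence of labelled reporter-specific PCR fragments resolved by capillary electrophoresis, following 24 h treatment of HepG2 cells transfected with cis-promoter reporter units; activity was fitted in both directions relative to DMSO.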

Test [19] is described as follows: ATG_M_61_CIS: Attagene CIS-FACTORIAL HepG2 Assay for M61 Transcription Factor (Internal Marker) (AID 2282937). The conditions noted are these: HepG2 Attagene CIS-FACTORIAL M61 internal marker reporter; actives raise or lower the signal. The essentials:
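HepG2 cells transiently transfected with multiplexed cis-promoter reporter units reporting endogenous transcription factor activity, measured 24 h after dosing. Reporter mRNA quantified by RT-PCR and capillary electrophoresis; bidirectional fit against DMSO baseline.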

Test [20] can be described thus: ATG_Ets_CIS: Attagene CIS-FACTORIAL HepG2 Assay for human Erythroblast Transformation Specific (ETS) (AID 2282941). The conditions noted are these: HepG2 ETS cis-reporter transcription, actives raise or lower the signal. In a few lines:
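Bidirectional fit versus DMSO of reporter mRNA signal, detected by RT-PCR and capillary electrophoresis in HepG2 cells transiently transfected with cis-element reporters and dosed 24 h.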

Retinoic acid receptor alpha (Homo sapiens), sequence (P10276 whole entry, looked up): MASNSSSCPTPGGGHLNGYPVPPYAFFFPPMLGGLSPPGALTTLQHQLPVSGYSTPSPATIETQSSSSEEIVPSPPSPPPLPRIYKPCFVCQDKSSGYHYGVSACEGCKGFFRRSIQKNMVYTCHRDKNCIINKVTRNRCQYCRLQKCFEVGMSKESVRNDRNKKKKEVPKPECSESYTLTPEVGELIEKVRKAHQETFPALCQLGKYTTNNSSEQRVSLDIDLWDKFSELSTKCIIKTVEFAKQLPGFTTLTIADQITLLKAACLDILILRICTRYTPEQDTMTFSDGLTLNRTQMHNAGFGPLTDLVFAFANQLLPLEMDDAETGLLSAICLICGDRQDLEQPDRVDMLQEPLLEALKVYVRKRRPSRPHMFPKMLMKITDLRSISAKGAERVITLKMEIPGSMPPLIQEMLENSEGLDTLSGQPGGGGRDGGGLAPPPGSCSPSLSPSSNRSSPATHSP
Hepatocyte nuclear factor 3-beta (Homo sapiens), sequence (Q9Y261 whole entry, looked up): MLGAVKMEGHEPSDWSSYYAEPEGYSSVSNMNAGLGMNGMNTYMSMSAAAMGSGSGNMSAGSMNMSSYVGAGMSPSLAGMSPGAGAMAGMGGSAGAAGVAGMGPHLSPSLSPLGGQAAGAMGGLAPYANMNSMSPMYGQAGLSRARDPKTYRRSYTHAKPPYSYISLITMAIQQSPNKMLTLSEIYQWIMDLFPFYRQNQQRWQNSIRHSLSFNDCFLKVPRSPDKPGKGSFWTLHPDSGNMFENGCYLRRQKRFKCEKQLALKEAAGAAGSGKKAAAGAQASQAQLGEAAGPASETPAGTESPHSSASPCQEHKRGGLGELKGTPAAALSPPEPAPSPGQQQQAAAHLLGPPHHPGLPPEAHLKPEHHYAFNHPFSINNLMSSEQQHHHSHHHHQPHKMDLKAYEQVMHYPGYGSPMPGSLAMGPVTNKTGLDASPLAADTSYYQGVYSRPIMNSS
Aryl hydrocarbon receptor (Homo sapiens), sequence (P35869 whole entry, looked up): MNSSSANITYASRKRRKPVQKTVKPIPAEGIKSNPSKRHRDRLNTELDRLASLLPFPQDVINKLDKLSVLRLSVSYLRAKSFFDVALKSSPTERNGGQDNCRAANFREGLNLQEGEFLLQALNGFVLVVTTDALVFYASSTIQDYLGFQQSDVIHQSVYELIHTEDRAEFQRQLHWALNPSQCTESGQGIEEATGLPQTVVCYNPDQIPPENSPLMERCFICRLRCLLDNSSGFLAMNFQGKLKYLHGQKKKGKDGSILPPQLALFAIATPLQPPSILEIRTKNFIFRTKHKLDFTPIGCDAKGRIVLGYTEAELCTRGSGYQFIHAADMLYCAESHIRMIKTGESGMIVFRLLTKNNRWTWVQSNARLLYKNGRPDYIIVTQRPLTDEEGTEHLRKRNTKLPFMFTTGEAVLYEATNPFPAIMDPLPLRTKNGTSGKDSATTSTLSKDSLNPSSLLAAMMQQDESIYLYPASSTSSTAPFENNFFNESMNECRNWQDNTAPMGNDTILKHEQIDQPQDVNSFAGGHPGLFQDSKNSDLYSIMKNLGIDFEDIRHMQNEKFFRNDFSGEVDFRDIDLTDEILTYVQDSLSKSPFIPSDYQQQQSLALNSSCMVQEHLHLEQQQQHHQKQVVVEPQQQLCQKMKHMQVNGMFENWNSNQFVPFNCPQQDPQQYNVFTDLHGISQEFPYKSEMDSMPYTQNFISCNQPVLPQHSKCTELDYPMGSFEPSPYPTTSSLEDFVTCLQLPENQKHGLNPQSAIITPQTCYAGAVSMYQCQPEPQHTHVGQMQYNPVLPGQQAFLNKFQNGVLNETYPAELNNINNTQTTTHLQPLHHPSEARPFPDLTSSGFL
CCAAT/enhancer-binding protein beta (Homo sapiens), sequence (P17676 whole entry, looked up): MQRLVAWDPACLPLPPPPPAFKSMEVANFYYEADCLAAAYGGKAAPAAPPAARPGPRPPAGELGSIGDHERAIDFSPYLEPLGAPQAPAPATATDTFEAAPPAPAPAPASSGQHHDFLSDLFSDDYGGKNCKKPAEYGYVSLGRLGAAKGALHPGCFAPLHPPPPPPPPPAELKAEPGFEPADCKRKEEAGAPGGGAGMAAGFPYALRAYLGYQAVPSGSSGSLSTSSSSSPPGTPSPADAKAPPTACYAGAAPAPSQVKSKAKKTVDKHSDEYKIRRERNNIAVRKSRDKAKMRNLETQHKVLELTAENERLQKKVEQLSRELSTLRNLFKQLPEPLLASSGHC
Transcription factor E2F1 (Homo sapiens), sequence (Q01094 whole entry, looked up): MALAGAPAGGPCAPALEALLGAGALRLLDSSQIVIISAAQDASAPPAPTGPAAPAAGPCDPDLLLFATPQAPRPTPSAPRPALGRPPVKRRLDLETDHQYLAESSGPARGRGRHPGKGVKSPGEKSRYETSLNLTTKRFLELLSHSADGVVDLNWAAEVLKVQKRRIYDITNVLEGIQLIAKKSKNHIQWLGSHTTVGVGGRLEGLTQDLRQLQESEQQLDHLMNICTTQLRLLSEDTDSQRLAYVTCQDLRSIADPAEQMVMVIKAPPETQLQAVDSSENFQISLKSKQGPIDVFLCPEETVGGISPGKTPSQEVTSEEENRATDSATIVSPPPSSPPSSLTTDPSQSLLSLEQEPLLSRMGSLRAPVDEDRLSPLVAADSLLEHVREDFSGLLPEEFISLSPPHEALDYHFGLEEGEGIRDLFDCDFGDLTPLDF

For the molecule `Brc1ccccn1`, the molecule was classed as inactive in [1], in [2], in [3], in [4], in test [5] and in test [6]. The molecule was classed as inactive in test [7], in test [8], in test [9], in test [10], in test [11] and in test [12]. Besides, the call in test [13], in test [14], in [15], in test [16] and in test [17] was inactive.

One may read the AC50 as the midpoint of the concentration-response curve, whichever way the signal moves. As to `O=C(O)CCC(F)(F)C(F)(F)C(F)(F)C(F)(F)C(F)(F)C(F)(F)C(F)(F)F`, the molecule was classed as inactive in test [1], in [2], in test [3], in test [4], in test [5] and in test [6]. For the same molecule, the molecule was classed as inactive in test [8], in [9], in test [10], in test [11], in test [12] and in [13]. Further, the result in test [18], in test [14], in [15], in test [16] and in test [17] was inactive. Moreover, the AC50 in test [7] is 94.3 µM (active).

On to `Cc1ccc(O)c(-n2nc3ccccc3n2)c1`, for which the result in test [1], in test [2], in test [3], in test [4], in test [5] and in test [7] was inactive. In addition, the call in [8], in test [9], in test [10], in test [11], in test [12] and in [13] was inactive. In addition, the molecule was classed as inactive in test [15], in test [16] and in test [17]. The AC50 in [6] was 7.41 µM (active).

In the case of `CC(=O)C=O`, the outcome in test [1], in test [2], in test [3], in [4], in [5] and in [6] was inactive. The call in test [7], in [8], in test [9], in [10], in [11] and in test [12] was inactive. Also, the outcome in test [19], in test [13], in test [14], in test [15], in test [16] and in test [17] was inactive.

For `OCC1CCCO1` (stereo not drawn), the call in [1], in [2], in test [3], in test [4], in test [5] and in test [6] was inactive. Besides, the call in [7], in test [8], in test [9], in test [10], in test [11] and in test [12] was inactive. Besides, the result in test [19], in test [13], in test [18], in test [14], in [20] and in test [15] was inactive. The molecule was called inactive in [16] and in [17].

For `CSc1ccc(Cl)cc1`, the molecule was called inactive in test [1], in test [2], in test [3], in test [4], in [5] and in test [6]. The call in test [7], in [8], in [9], in test [10], in test [11] and in [12] was inactive. For the same molecule, the outcome in [13], in test [18], in test [15], in test [16] and in test [17] was inactive.

On to `CN1CN(C)CN(C)C1`, for which the outcome in test [1], in test [2], in test [3], in [4], in [6] and in test [7] was inactive. Also, the molecule was called inactive in test [8], in [9], in test [10], in [11], in test [12] and in test [19]. The outcome in [13], in [18], in test [14], in [15], in [16] and in test [17] was inactive. In addition, in test [5], the AC50 is 135 µM (active).

For the molecule `CCCCOC(=O)[C@H](C)O`, the molecule was called inactive in test [1], in [2], in test [3], in test [4], in [5] and in [6]. For the same molecule, the call in test [7], in [8], in test [9], in [10], in test [11] and in test [12] was inactive. Besides, the outcome in test [19], in test [13], in test [18], in test [15], in test [16] and in test [17] was inactive.
